The source of these data is PubChem BioAssay (NCI).

Structures are written as SMILES. About 83,000 compounds went through this panel and 20% of them were active in at least one assay; those are over-represented in the sample as a whole.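 Percent growth is the endpoint: 0 to 100 indicates growth inhibition (40 means 60% inhibition), 0 means no net growth, and negative values indicate cell death.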 A number with no mark means an inactive call. Activity calls are given as the source filed them. Rule for the calls: active = growth percent below 10; inactive = the rest.

Test systems include RPMI-8226 leukemia; OVCAR-8 ovarian; OVCAR-5 ovarian; OVCAR-4 ovarian; SK-OV-3 ovarian; IGROV1 ovarian; OVCAR-3 ovarian; HS 578T breast; NCI/ADR-RES ovarian; T-47D breast; BT-549 breast; MDA-MB-435 melanoma; MCF7 breast; HCT-116 colon; HCC-2998 colon; KM12 colon; SW-620 colon.
Experiment in all cases: NCI-60 one-dose screen, 48 h (100 = growth as untreated, 0 = no growth, -100 = all killed)
What all share (conditions): 10 µM

For `CC(=O)c1cc(Cl)ccc1O`, the growth in the assay with RPMI-8226 leukemia is 105%; in the assay on OVCAR-8 ovarian, 109%; with OVCAR-5 ovarian it was 94.3%; with OVCAR-4 ovarian, 120%; with SK-OV-3 ovarian it was 111%; in the assay with IGROV1 ovarian, 116%. The growth with OVCAR-3 ovarian is 102%; with HS 578T breast, 104%; in the assay on NCI/ADR-RES ovarian, 104%; in the assay on T-47D breast, 99.7%; in the assay on BT-549 breast, 105%; in the assay with MDA-MB-435 melanoma, 101%. The growth is 105% in the assay on MCF7 breast, 102% in the assay with HCT-116 colon, 97.4% in the assay on HCC-2998 colon and 96.2% in the assay with KM12 colon.
Take `Cc1occc1-c1nnc(SCC(=O)c2ccc(NC(=O)CC(C)C)cc2)o1`: the growth with RPMI-8226 leukemia is 77.7%; in the assay with OVCAR-8 ovarian it was 57%; in the assay on OVCAR-5 ovarian, 105%; in the assay with OVCAR-4 ovarian, 122%; in the assay on SK-OV-3 ovarian, 121%; in the assay with IGROV1 ovarian, 69.1%. The growth in the assay with OVCAR-3 ovarian is 104%; in the assay with HS 578T breast, 119%; in the assay on NCI/ADR-RES ovarian it was 104%; with T-47D breast, 102%; in the assay with BT-549 breast it was 108%; in the assay with MDA-MB-435 melanoma, 97.9%. For the same compound, the growth in the assay with MCF7 breast is 107%; in the assay with HCT-116 colon, 109%; in the assay with HCC-2998 colon, 74.5%; in the assay with KM12 colon, 99.4%.
For `O=C1OCC2=C1C(c1cccc(Cl)c1)c1cc3c(cc1N2CCO)OCO3` (centres undefined), the growth in the assay with RPMI-8226 leukemia is 22.4%; with OVCAR-8 ovarian, 25.1%; in the assay with OVCAR-5 ovarian, 31.2%; in the assay with OVCAR-4 ovarian, 64.5%; in the assay with SK-OV-3 ovarian, 19.4%; in the assay with IGROV1 ovarian it was 44%. The growth is -50.6% (active) in the assay on OVCAR-3 ovarian; -5.17% (active) in the assay with HS 578T breast; -11% (active) with NCI/ADR-RES ovarian; 62.6% in the assay on T-47D breast; 59.6% in the assay with BT-549 breast; -46.1% (active) in the assay on MDA-MB-435 melanoma. For the same compound, the growth was 21.3% with SW-620 colon, 23.9% in the assay on MCF7 breast, 19% in the assay with HCT-116 colon and 8.24% (active) with KM12 colon.
As for `CN1CCC(CNc2cc(C3(C(=O)Nc4cc(C(=O)Nc5ccc(Cl)c(C(F)(F)F)c5)ccc4F)CC3)ncn2)CC1`, the growth in the assay with RPMI-8226 leukemia was -32% (active); with OVCAR-8 ovarian, 44.3%; in the assay with OVCAR-5 ovarian it was 71.6%; with OVCAR-4 ovarian, 81.1%; in the assay with SK-OV-3 ovarian it was 45.9%; in the assay with IGROV1 ovarian, 54.8%. The growth was 29.4% with OVCAR-3 ovarian; 13.6% in the assay with HS 578T breast; 86.7% in the assay on NCI/ADR-RES ovarian; 63.7% with T-47D breast; 52.5% in the assay on BT-549 breast; -53.1% (active) in the assay with MDA-MB-435 melanoma. In addition, the growth with MCF7 breast is -43% (active); in the assay on HCT-116 colon, 8.41% (active); in the assay with HCC-2998 colon it was 22.8%; in the assay with KM12 colon, 36.1%.
Take `COc1cc2c(cc1OC)N(CCO)C1=C(C(=O)OC1)C2c1ccc(Cl)c(Cl)c1` (centres undefined): the growth was 92.1% with RPMI-8226 leukemia; 103% in the assay on OVCAR-8 ovarian; 111% in the assay on OVCAR-5 ovarian; 104% with OVCAR-4 ovarian; 106% with SK-OV-3 ovarian; 110% in the assay on IGROV1 ovarian. In addition, the growth with OVCAR-3 ovarian is 112%; in the assay with HS 578T breast, 103%; in the assay on NCI/ADR-RES ovarian, 104%; in the assay with T-47D breast, 88.3%; in the assay on BT-549 breast, 89.4%; in the assay with MDA-MB-435 melanoma, 101%. In addition, the growth with SW-620 colon was 102%; with MCF7 breast, 95.8%; in the assay with HCT-116 colon, 97.7%; with KM12 colon, 102%.
With `Oc1[nH]c2ccc(Cl)cc2c1/C=c1/ccc2c(c1)N=C(c1cccs1)N=2`, the growth was 48% in the assay with RPMI-8226 leukemia; 52.2% with OVCAR-8 ovarian; 89.3% with OVCAR-5 ovarian; 52.3% in the assay with OVCAR-4 ovarian; 87.5% in the assay with SK-OV-3 ovarian; 61% in the assay with IGROV1 ovarian. For the same compound, the growth in the assay on OVCAR-3 ovarian is 56.1%; with HS 578T breast, 59.5%; with NCI/ADR-RES ovarian it was 64.3%; in the assay on T-47D breast, 59.4%; in the assay on BT-549 breast, 57.4%; in the assay with MDA-MB-435 melanoma it was 39%. In addition, the growth in the assay with MCF7 breast was 10.1%; in the assay with HCT-116 colon it was 52.9%; with HCC-2998 colon, 88.6%; with KM12 colon, 58%.
In the case of `CCN(CC)CCCOCCCNc1cc(OC)cc2cccnc12`, the growth is 80.3% in the assay on RPMI-8226 leukemia; 92.1% in the assay on OVCAR-8 ovarian; 102% in the assay with OVCAR-5 ovarian; 26.6% in the assay on OVCAR-4 ovarian; 97.3% in the assay on SK-OV-3 ovarian; 75.2% in the assay with IGROV1 ovarian. Also, the growth in the assay with OVCAR-3 ovarian is 65.9%; with HS 578T breast it was 100%; in the assay with NCI/ADR-RES ovarian it was 95.4%; with T-47D breast it was 33.9%; with BT-549 breast, 103%; in the assay on MDA-MB-435 melanoma, 112%. For the same compound, the growth in the assay with MCF7 breast is -3.69% (active); in the assay with HCT-116 colon, 94.5%; in the assay with HCC-2998 colon it was 83.9%; with KM12 colon, 102%.
For the compound `O=C1OCC2=C1C(c1cccc(Cl)c1)c1cc3c(cc1N2CCO)OCCO3` (centres undefined), the growth is 20.2% in the assay on RPMI-8226 leukemia; 1.27% (active) in the assay with OVCAR-8 ovarian; 30.3% with OVCAR-5 ovarian; 56.2% with OVCAR-4 ovarian; 26.1% in the assay on SK-OV-3 ovarian; 22.2% in the assay with IGROV1 ovarian. Also, the growth was -52.2% (active) in the assay on OVCAR-3 ovarian; -6.14% (active) in the assay with HS 578T breast; 0.234% (active) with NCI/ADR-RES ovarian; 73.5% in the assay on T-47D breast; 32.4% in the assay with BT-549 breast; -42.1% (active) in the assay on MDA-MB-435 melanoma. Also, the growth in the assay with SW-620 colon was 18.7%; in the assay with MCF7 breast, 18%; with HCT-116 colon, 6.21% (active); with KM12 colon, -32.8% (active).
As for `Fc1ccc2nc(-c3nc(-c4ccccc4)n4ccccc34)[nH]c2c1`, the growth in the assay on RPMI-8226 leukemia is -25.9% (active); in the assay with OVCAR-8 ovarian it was -58.7% (active); in the assay on OVCAR-5 ovarian, 55.9%; in the assay on OVCAR-4 ovarian, -71.2% (active); with SK-OV-3 ovarian, -43.2% (active); in the assay with IGROV1 ovarian, 1.27% (active). The growth in the assay on OVCAR-3 ovarian is 0.252% (active); with HS 578T breast, -5.1% (active); in the assay on NCI/ADR-RES ovarian it was -13.1% (active); in the assay on T-47D breast, -0.867% (active); in the assay with MDA-MB-435 melanoma, -19.4% (active); in the assay with SW-620 colon it was 26.5%. Also, the growth in the assay on MCF7 breast is -12.6% (active); in the assay on HCT-116 colon it was -31.2% (active); in the assay with HCC-2998 colon, 29.2%.
Take `COc1ccc(Cn2c(C(N)=O)cc3c2-c2nc(N)ncc2CCC3)cc1`: the growth in the assay on RPMI-8226 leukemia is 85.5%; in the assay with OVCAR-8 ovarian it was 98.6%; in the assay on OVCAR-5 ovarian, 87.7%; with OVCAR-4 ovarian it was 99.7%; in the assay with SK-OV-3 ovarian, 104%; in the assay on IGROV1 ovarian it was 101%. The growth in the assay on OVCAR-3 ovarian is 107%; with HS 578T breast, 91.3%; in the assay with NCI/ADR-RES ovarian, 110%; in the assay on T-47D breast, 104%; with BT-549 breast it was 109%; in the assay on MDA-MB-435 melanoma, 97.2%. In addition, the growth with MCF7 breast was 92.7%; with HCT-116 colon, 101%; in the assay with HCC-2998 colon, 104%; in the assay with KM12 colon, 97.5%.
